High-throughput results deposited in PubChem by National Center for Advancing Translational Sciences (NCATS).
A selection: hits, their analogues and other compounds. The true share with any hit is near 12%.
Lassa entry inh: inhibitors of Lassa virus binding or cell entry | Lassa virus pseudotype entry inhibition, cell reporter | Potency, µM (top dose mostly 37.9 µM), usual class: inhibitors | AID 540256 | 1.2% of 300,000 active; calls by dose curve; tested in HEK293 cells; further: nearly all actives have a fitted effect of over 50% in size
Cycloheximide cs: counter-screen hit for Shiga toxin inhibitors, cycloheximide | AID 2314 | max response, % | cell reporter, cycloheximide protein synthesis inhibition counterscreen | 12% of 300,000 active; in the data active means max response mostly above about 13%, no sharp cut-off; inactive means mostly below about 14%; further: read at 38.3 µM for the half of the compounds with a filed dose
Marburg entry inh: Marburg virus entry inhibition | 1.8% of 300,000 active | Potency, µM (doses to about 37.8 µM), hits mostly inhibitors | Marburg virus pseudotyped entry inhibition, cell reporter | AID 540276; calls by dose curve; tested in HEK293 cells
Shiga inhibitor: blocks Shiga toxin action in Vero cells; Vero cells, Shiga toxin protein synthesis inhibition reporter; inhibition, % at 38.7 µM; AID 2315; 9.2% of 290,000 active; in the data active means inhibition mostly above about 28%, no sharp cut-off; inactive means mostly below about 43%
Large screens that a line does not name were inactive.

O=S(=O)(c1ccc(F)cc1)N1CCCc2ccccc21	Cycloheximide cs 31.4 (no result: Lassa entry inh, Marburg entry inh, Shiga inhibitor)
COc1ccc2occ(C(C)=O)c2c1	Marburg entry inh inconclusive
O=C(CSc1nccn1Cc1ccc(F)cc1)Nc1ccc(F)cc1F	none
Cc1ccc(C)c(N2CCN(c3nc4ccccc4c(=O)n3-c3ccc(Cl)cc3)CC2)c1	none (no result: Cycloheximide cs, Shiga inhibitor)
Cc1ccnc(Nc2nc(-c3ccc(O)c(O)c3)cs2)c1	Lassa entry inh inconclusive, Cycloheximide cs 40.1, Marburg entry inh inconclusive, Shiga inhibitor 96.8
CCOC(=O)c1nc2ccccc2s1	Lassa entry inh inconclusive, Cycloheximide cs 26.7, Marburg entry inh inconclusive, Shiga inhibitor 61.3
Oc1ccc2c(c1)[C@H]1CCC[C@]1(N1CCOCC1)O2	none (no result: Lassa entry inh, Cycloheximide cs, Shiga inhibitor)
CCOc1cc(/C=C2\N=C3CCCCCN3C2=O)ccc1O	Cycloheximide cs 35.9, Shiga inhibitor 97.2 (no result: Lassa entry inh, Marburg entry inh)
CC(C)(C)OC(=O)N1CCC(C(=O)N2CCC[C@H]2C(=O)O)CC1	Cycloheximide cs 9.6, Marburg entry inh inconclusive, Shiga inhibitor 60
COc1ccccc1CNC(=O)CSc1ncc2c(n1)-c1cc(Cl)ccc1N(Cc1ccccc1)S2(=O)=O	none (no result: Cycloheximide cs, Marburg entry inh, Shiga inhibitor)
COc1ccc(CNC(=O)C(=O)c2cn(CC(=O)N3CCCC3)c3ccccc23)cc1	Lassa entry inh inconclusive, Cycloheximide cs 18.5
O=C(O)COc1ccc(/C=C2/SC(=S)N(Cc3ccccc3)C2=O)cc1	none (no result: Lassa entry inh, Marburg entry inh)
COc1ccc(-c2nc3ccc([N+](=O)[O-])cc3[nH]2)cc1	Lassa entry inh 8.91µM, Cycloheximide cs 60.1, Marburg entry inh inconclusive, Shiga inhibitor 57.5
CCCOc1ccc(C(=O)Nc2nc(C)c(Cc3ccc4c(c3)OCO4)s2)cc1	Cycloheximide cs 23.9, Shiga inhibitor 71.5
COc1ccc2[nH]c3c(C)c4ccncc4c(C)c3c2c1	none (no result: Lassa entry inh, Marburg entry inh)
O=C(Nc1ccc(F)cc1)N1CCN(CCc2ccccc2)CC1	none
O=C(c1cc(COc2ccc(F)cc2Cl)on1)N1CC[C@@H]2CCCC[C@H]2C1	none
Cc1ccccc1OCC(O)CN(Cc1ccccc1O)C1CCCCC1 (stereo not drawn)	Marburg entry inh 11µM
CC(Cc1ccco1)NC(=O)c1ccc(C(F)(F)F)cc1 (stereo not drawn)	Lassa entry inh inconclusive, Cycloheximide cs 43, Marburg entry inh inconclusive, Shiga inhibitor active
O=C(OCC(=O)c1ccco1)c1ccc2ncsc2c1	Cycloheximide cs 29
Cc1ccc(C(=O)c2sc3nsc(C)c3c2N)cc1	Lassa entry inh inconclusive, Cycloheximide cs 86.3, Marburg entry inh inconclusive, Shiga inhibitor 154.9
Fc1ccc(NC(=S)NCc2ccccn2)cc1	Cycloheximide cs 16, Marburg entry inh inconclusive, Shiga inhibitor 46
COc1cccc(-c2nc(SCc3cc(=O)c4ccc(C)c(C)c4[nH]3)n[nH]2)c1	none (no result: Cycloheximide cs, Marburg entry inh, Shiga inhibitor)
N/C(=N\OC(=O)CCN1C(=O)c2ccccc2C1=O)c1ccccn1	none (no result: Lassa entry inh, Marburg entry inh)
CC(/C=N/NC(=O)Cc1cccn1C)=C\c1ccccc1	Cycloheximide cs 20, Marburg entry inh inconclusive, Shiga inhibitor 74
c1cc(OCCN2CC2)ccn1	Marburg entry inh 7.08µM (no result: Cycloheximide cs, Shiga inhibitor)
CN(C)c1ccc(-c2cc[nH]c(=O)c2N)cc1	none (no result: Lassa entry inh, Marburg entry inh)
COc1ccccc1/C=C/C=N/NC(=O)Cc1cccn1C	Marburg entry inh inconclusive
COC(/C(=N/O)c1ccc(Cl)cc1)c1ccccc1 (stereo not drawn)	Lassa entry inh inconclusive, Cycloheximide cs 33, Marburg entry inh inconclusive, Shiga inhibitor 50
COC(=O)c1c(NC(=O)/C=C/C(=O)O)sc(C)c1-c1ccc(C(C)C)cc1	Lassa entry inh 5.6µM
O=C(Cc1csc(NC(=O)Nc2cccc(Cl)c2)n1)NC1CCCC1	Marburg entry inh 13µM (no result: Cycloheximide cs, Shiga inhibitor)
Cc1ccc(Nc2cc(C)c3ccc(O)cc3n2)cc1C	Cycloheximide cs 43.1, Shiga inhibitor 83.3 (no result: Lassa entry inh, Marburg entry inh)
CC(=O)N1CCN(c2ccccc2NC(=O)c2ccc(Br)o2)CC1	none
O=C(Nc1ccc(S(=O)(=O)NCc2ccco2)cc1)C1CCCCC1	none (no result: Lassa entry inh)
NC(=S)N/N=C/c1ccccc1	none
Cc1ccc(NC(=O)CC(C)S(=O)(=O)c2ccc3c(c2)NC(=O)CO3)c(C)c1 (stereo not drawn)	none (no result: Cycloheximide cs, Marburg entry inh, Shiga inhibitor)
O=C(N/N=C/c1ccccn1)c1ccncc1	Cycloheximide cs 52, Shiga inhibitor 97 (no result: Lassa entry inh, Marburg entry inh)
Cc1ccc(CSc2nnc(NC(=O)C3COc4ccccc4O3)s2)cc1 (stereo not drawn)	none (no result: Lassa entry inh)
Cc1ccc(N/N=C/c2ccc3c(c2)OCCO3)cc1Cl	Cycloheximide cs 55, Marburg entry inh inconclusive, Shiga inhibitor 28
Nc1nc(SCc2ccccc2)c2ncn(C3CCCCC3)c2n1	Marburg entry inh inconclusive (no result: Cycloheximide cs, Shiga inhibitor)
COc1ccc(S(=O)(=O)N2CCNCC2)cc1	none
COc1ccc(OC)c(C(=O)N/N=C/c2ccccn2)c1	Cycloheximide cs 30.5, Shiga inhibitor 75.5 (no result: Lassa entry inh, Marburg entry inh)
O=C(Nc1ccccc1[N+](=O)[O-])c1cncc(Br)c1	Cycloheximide cs 28
CCN(C(=O)c1c(C)cc(=O)oc1C)c1ccc2c(c1)OCO2	none
CN(C)/C=C(\C#N)C(=O)Nc1ccccc1	Cycloheximide cs 32, Marburg entry inh inconclusive, Shiga inhibitor 57
CCc1cccc(N2C(=O)CSC23C(=O)N(Cc2ccccc2F)c2ccccc23)c1 (stereo not drawn)	Lassa entry inh 10µM (no result: Cycloheximide cs, Marburg entry inh, Shiga inhibitor)
COc1cccc(NC(=O)c2cnn(-c3ccccc3)c2C)c1	Cycloheximide cs 32, Shiga inhibitor 53 (no result: Lassa entry inh, Marburg entry inh)
Cn1cccc1-c1cc(C(=O)N/N=C/c2ccccc2Cl)[nH]n1	Cycloheximide cs 20, Shiga inhibitor 80 (no result: Lassa entry inh, Marburg entry inh)
CN(C)S(=O)(=O)c1ccc(C(=O)Nc2ccc(CCC(=O)N3CCCC3)cc2)cc1	none
CCc1cc2c(=O)c(-c3ccc4c(c3)OCCO4)coc2c(CN2CCCCC2C)c1O (stereo not drawn)	Lassa entry inh inconclusive, Marburg entry inh inconclusive
O=C(COc1ccc(Br)cc1)N(Cc1ccccc1)c1ccccn1	Marburg entry inh inconclusive, Shiga inhibitor 52.7
Cc1ccc(C(=O)NNC(=O)c2cc(OCC(F)(F)F)ccc2OCC(F)(F)F)cc1	none
COc1ccccc1/C=N\NC(=O)c1ccc(COc2ccc(C)c(C)c2)o1	Marburg entry inh inconclusive (no result: Cycloheximide cs, Shiga inhibitor)
Cc1cc(OCc2nc(-c3cccs3)no2)cc(C)c1Cl	Cycloheximide cs 37, Shiga inhibitor 42 (no result: Lassa entry inh)
O=C(CCl)N(C/C=C/c1ccccc1)c1ccc2c(c1)OCCO2	Lassa entry inh inconclusive, Cycloheximide cs 52, Shiga inhibitor 164
Cc1ccc(NC(=O)NCc2ccccn2)cc1Cl	Cycloheximide cs 25, Shiga inhibitor 39 (no result: Lassa entry inh, Marburg entry inh)
O=[N+]([O-])c1cccnc1Sc1n[nH]c(-c2ccc(Cl)cc2)n1	Cycloheximide cs 37, Shiga inhibitor 55 (no result: Lassa entry inh, Marburg entry inh)
COCCNC(=O)c1ccc(S(=O)(=O)N2CCCc3ccccc32)cc1	Lassa entry inh inconclusive, Cycloheximide cs 29.3, Shiga inhibitor 74.2
CCOC(=O)c1sc(NC(=S)NC(=O)C2CC2)cc1C	none
CC(C)c1ccc(OCC(=O)NCCO)cc1	Lassa entry inh inconclusive, Cycloheximide cs 53, Marburg entry inh inconclusive, Shiga inhibitor 93
